From paper PMC5540273 (PLoS ONE, 2017) come the findings set out here.

Among the test systems are TIE1; TLK1; TLK2; TNIK; TNK1; TNK2; TNNI3K; TRKB; TRPM6; TSSK1B; TSSK3; TTK; TXK; TYRO3; ULK1.
Holding throughout (settings): concentration: 1 μM, replicates: in singlicate; n = 1
A further test deals with T1, TIE2.
T1 construct: gene TEK

The test system of the next test is T2, TRKA.
T2 construct: gene NTRK1

Another test deals with T3, TRKC.
T3 construct: gene NTRK3

In test [1] the test system is TYK2(JH1domain-catalytic).
Test [2] deals with TYK2(JH2domain-pseudokinase).

Each structure is given as a SMILES string.
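Note: KINOMEscan kinase panel screen.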

As to `COc1ccc(NC(=O)Nc2ccc(C)c(-c3ccc(C(=O)Nc4ccncc4)cc3)c2)cc1` [GSK1398475], the “%Inh” value in the test on TIE1 worked out at 0%; in the test on TIE2, 0%; in the test with TLK1, 19%; in the test on TLK2, 0%; in the test on TNIK it was 0%; in the test with TNK1 it was 0%. The “%Inh” value is reported as 17% in the test with TNK2; 17% in the test with TNNI3K; 0% in the test with TRKA; 0% with TRKB; 0% with TRKC; 0% with TRPM6. The “%Inh” value with TSSK1B is listed as 10%; in the test with TSSK3 it was 0%; with TTK, 0%; in the test with TXK it was 0%; in test [1], 0%; in test [2], 5%. In addition, the “%Inh” value with TYRO3 and in the test with ULK1 was 0% in each case.

In the case of `FC(F)(F)c1ccc(-c2cc(-c3c[nH]nc3-c3ccccn3)ccn2)cc1` [GW599550], the “%Inh” value with TIE1 was 4%; in the test on TIE2, 0%; in the test on TLK1, 11%; in the test on TLK2, 11%; in the test with TNIK it was 78%; in the test on TNK1 it was 0%. The “%Inh” value was 16% with TNK2; 0% in the test with TNNI3K; 0% in the test with TRKA; 0% in the test on TRKB; 14% in the test with TRKC; 38% in the test on TRPM6. The “%Inh” value with TSSK1B is 13%; in the test on TSSK3 it was 7%; with TTK it was 0%; in the test on TXK, 0%; in test [1], 20%; in [2], 21%. The “%Inh” value in the test on TYRO3 and with ULK1 was 0% each time.

Consider `NC(=O)c1sc(-n2cnc3ccccc32)cc1OCc1ccccc1F` [GSK1024306], for which the “%Inh” value in the test on TIE1 was determined as 2%; in the test with TIE2, 0%; with TLK1, 0%; in the test with TLK2, 0%; in the test with TNIK, 56%; in the test with TNK1 it was 0%. In addition, the “%Inh” value in the test with TNK2 was 9%; with TNNI3K, 18%; with TRKA, 51%; in the test on TRKB, 0%; with TRKC, 16%; with TRPM6, 0%. Also, the “%Inh” value in the test with TSSK1B is recorded as 0%; with TSSK3, 20%; with TTK, 12%; in the test with TXK, 0%; in [1] it was 13%; in [2], 28%. For the same compound, the “%Inh” value with TYRO3 and in the test with ULK1 was 0% throughout.

As to `Cn1ccc2ncnc(Oc3ccc(NC(=O)Nc4cccnc4)c(Cl)c3)c21`, the “%Inh” value was found to be 18% in the test with TIE1; 0% with TIE2; 13% in the test with TLK1; 0% with TLK2; 1% in the test on TNIK; 0% in the test with TNK1. Further, the “%Inh” value in the test with TNK2, in the test on TNNI3K, in the test with TRKA, in the test with TRKB, with TRKC and in the test on TRPM6 was 0% throughout. For the same compound, the “%Inh” value was determined as 0% in the test with TSSK1B; 2% with TSSK3; 1% in the test with TTK; 0% in the test on TXK; 0% in [1]; 0% in [2]. In addition, the “%Inh” value with TYRO3 and in the test with ULK1 was 0% each time.

For `CS(=O)(=O)CCNCc1ccc(-c2ccc3ncnc(Nc4ccc(OCc5ccccc5)c(Cl)c4)c3c2)o1.Cl` [GW574783], the “%Inh” value in the test on TIE1 turned out to be 34%; in the test on TIE2, 2%; in the test with TLK1 it was 0%; in the test on TLK2, 0%; in the test on TNIK it was 0%; in the test on TNK1 it was 0%. In addition, the “%Inh” value in the test on TNK2 was 9%; with TNNI3K, 0%; in the test on TRKA, 17%; with TRKB, 0%; with TRKC, 24%; with TRPM6, 7%. Besides, the “%Inh” value in the test with TSSK1B amounted to 39%; in the test with TSSK3 it was 21%; in the test with TTK it was 18%; in the test with TXK, 10%; in test [1], 27%; in test [2], 22%. The “%Inh” value in the test on TYRO3 and in the test on ULK1 was 0% throughout.

Turning to `Fc1cccc(COc2ccc(Nc3ncnc4sc(-c5ccc[nH]5)cc34)cc2Cl)c1` [GW707818], the “%Inh” value in the test with TIE1 is reported as 0%; with TIE2 it was 16%; with TLK1, 25%; with TLK2 it was 11%; with TNIK, 0%; in the test with TNK1, 0%. In addition, the “%Inh” value in the test with TNK2 was 13%; in the test on TNNI3K, 13%; with TRKA, 22%; in the test with TRKB, 0%; in the test on TRKC, 14%; in the test on TRPM6 it was 30%. The “%Inh” value is on record as 0% in the test with TSSK1B; 7% with TSSK3; 0% with TTK; 5% with TXK; 17% in [1]; 10% in test [2]. The “%Inh” value in the test with TYRO3 and in the test on ULK1 was 0% in each case.

For the compound `O=C(Nc1ccccc1)Nc1ccc(Oc2ccc3nccn3n2)cc1`, the “%Inh” value was found to be 13% in the test with TIE1; 46% in the test on TIE2; 0% with TLK1; 0% in the test with TLK2; 0% in the test with TNIK; 43% in the test with TNK1. For the same compound, the “%Inh” value is listed as 10% in the test with TNK2; 82% in the test with TNNI3K; 0% in the test on TRKA; 0% in the test on TRKB; 0% in the test on TRKC; 0% with TRPM6. The “%Inh” value in the test on TSSK1B amounted to 1%; in the test with TSSK3, 0%; in the test on TTK it was 0%; with TXK it was 12%; in test [1], 0%; in test [2], 0%. Further, the entries for the “%Inh” value in the test on TYRO3 and with ULK1 were 19% and 0%, respectively.

For `Fc1cccc(COc2ccc(Nc3ncnc4nn5ccccc5c34)cc2Cl)c1` [GW689066], the “%Inh” value in the test with TIE1, with TIE2, with TLK1, in the test with TLK2, with TNIK and in the test with TNK1 was 0% in each case. Further, the “%Inh” value in the test with TNK2 worked out at 10%; in the test on TNNI3K, 0%; in the test on TRKA, 0%; in the test on TRKB it was 22%; with TRKC it was 28%; in the test with TRPM6 it was 0%. The “%Inh” value with TSSK1B is 0%; in the test with TSSK3, 17%; in the test on TTK, 10%; in the test on TXK, 3%; in test [1] it was 29%; in test [2], 24%. Further, the “%Inh” value was 0% in the test with TYRO3 and 1% in the test on ULK1.

In the case of `COc1cc2c(Nc3cccc(NC(=O)c4ccccc4)c3)ncnc2cc1OCCCN1CCOCC1` [GSK223810], the “%Inh” value turned out to be 24% in the test on TIE1; 0% in the test with TIE2; 0% in the test with TLK1; 0% in the test on TLK2; 0% with TNIK; 22% in the test with TNK1. Moreover, the “%Inh” value with TNK2 worked out at 13%; with TNNI3K it was 25%; in the test on TRKA, 45%; in the test with TRKB, 0%; in the test on TRKC, 0%; with TRPM6 it was 0%. The “%Inh” value is given as 5% in the test on TSSK1B; 17% in the test with TSSK3; 29% in the test with TTK; 0% in the test with TXK; 0% in test [1]; 0% in test [2]. The “%Inh” value with TYRO3 came out at 0%; in the test on ULK1, 17%.

Regarding `Cc1cc(N2CCC(NS(=O)(=O)c3ccc(F)cc3)CC2)nc(Nc2cccc(C#N)c2)n1.O=C(O)C(F)(F)F` [GSK1653537], the “%Inh” value worked out at 3% in the test with TIE1; 0% in the test on TIE2; 5% in the test on TLK1; 0% in the test with TLK2; 0% in the test with TNIK; 0% in the test with TNK1. The “%Inh” value turned out to be 11% in the test on TNK2; 0% in the test on TNNI3K; 0% with TRKA; 0% with TRKB; 0% in the test with TRKC; 0% in the test on TRPM6. Besides, the “%Inh” value stood at 27% in the test with TSSK1B; 8% in the test on TSSK3; 1% in the test on TTK; 0% with TXK; 0% in test [1]; 2% in test [2]. Also, the “%Inh” value with TYRO3 and in the test with ULK1 was 0% each time.

Consider `Cl.Cl.c1ccc(-c2cc3ccncc3cc2OC2CCNCC2)cc1` [GSK1122999], for which the “%Inh” value in the test with TIE1 is listed as 1%; in the test with TIE2, 0%; with TLK1, 0%; in the test with TLK2, 7%; in the test with TNIK it was 0%; in the test with TNK1 it was 6%. Moreover, the “%Inh” value in the test with TNK2 is recorded as 27%; with TNNI3K it was 26%; with TRKA, 0%; in the test with TRKB it was 0%; with TRKC it was 0%; in the test on TRPM6 it was 15%. The “%Inh” value in the test on TSSK1B was found to be 0%; in the test on TSSK3, 47%; in the test on TTK it was 0%; in the test with TXK, 4%; in [1] it was 24%; in [2] it was 79%. Moreover, the results for the “%Inh” value in the test on TYRO3 and in the test with ULK1 were 7% and 12%, respectively.
